Source: the supplement of paper PMC6555819

System: RARb homodimer (NR concentration 270 nM)
Assay: PBM binding z-score (relative to random genomic background probes); higher = stronger binding; sequences stand for … in GC…GCGATTGACAGCGTAGAATGAAGG
Method in brief: (§1)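 Ligand-free nuclear receptor dimers were applied to custom Agilent 4×180K protein-binding microarrays whose double-stranded probes carried direct-repeat seeds, single-nucleotide variants, half-site ablations and random human genomic background sequences in 34-nt variable regions. Incubation lasted 1 h. Binding z-scores were computed against the random background probes from regression-normalized fluorescence.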

| Sequence | PBM binding z-score |
| --- | --- |
| CCGAGTAGATTATGGGGCATTCAGGCAACGGTGA | 0.0129 |
| CGTCAAAGATCAACTAAGGTAACGTAAAGCACGC | 0.577 |
| ACTATTAGCTGAGACGAGGGCAACCGATAGGTTG | 1.27 |
| ATCTCTAGGTAAGAATCAGTTCAGTGAAGAACGC | 0.542 |
| CTAGAAAGGTCGTGCTCAGGTGAGTATACCAAAC | 2.93 |
| TATTGTAGATCAACAGGAGGTTAAGAAAGATCGA | 0.682 |
| CCTGCTAGGTCAATGTTCAGCTAAAGCAGCTCGC | 2.69 |
| TCATATAGGTACATGCTAGGTGAAAGTCCGATCT | 0.598 |
| TTTCGGAGGACACGAAAGGTCAGAGCTCGACATC | 4.68 |
| CAGCCTAGGTCAGGGCCAGTCTAGGAGGAACGTT | 2.6 |
| TTACCAAGATGAAGGTCGTTGATCCCTCTGTAGA | 0.806 |
| TTACCAAGGTGAGCAGAGGTCGTTGATCCAACTC | 2.31 |
| TCATATAGGTAAACAGGTTAAAGTCCGTAAGTTA | 1.19 |
| TCGAGTAGGTTAGTCTGGGCATTCAGCCAACATA | -0.367 |
| GCTCGGAGGACAAGGTCAGAGCATTGTCCGTAGA | 3.1 |
| GATACAGGGTCAGCTAGAGGACAGAGTATGGAAA | 3.71 |
| ACTAGCAGGCCAAGTTTCGGTCACTCAAACAAAG | 1.95 |
| AGTACAGGGTCATCGTAGGCCAGAGTACGCACAG | 3.81 |
| ATCTCTCGGTAACCAAGTTCAGTGAATGCCGAAC | 1.51 |
| GATACAGGGTCAGCTAGAGGCCAGAGTGTGGAAA | 3.67 |

| Sequence | PBM binding z-score |
| --- | --- |
| TAGCCTAGGTCAGATCGGGCCAGTAGACGCTATA | 1.76 |
| CGTCCAAGGTTATAGGAGGTCAGTGAAGACAGAT | 3.79 |
| TTACCAAGATGAGCTGAGGTCGTTGATCCAACTC | 0.571 |
| CTCAAAAGGTCGTGCTCAGGTGAGTATACCAAAC | 2.79 |
| TCGAGTAGGTTATCAATGGGGCATTCAGCTTTCT | 0.483 |
| CGAACTAGGTGAGAACAGGACAGTGAAGGATGAT | 0.34 |
| GATAGAGGGTCAGCTAGAGGCCAGAGTATGGAAA | 3.28 |
| CGAACTAGGTCTGAACAGGACAGTGAAGGATGAT | 0.0456 |
| TCTTGGAGATCAAGCAGGTTAAGAAAGCCTGAGT | 0.0966 |
| CTCGAAAAGTCGTGCTCAGGTGAGTATACCAAAC | 0.216 |
| GCTAGTTGGTCAGTAAAAGGTCAGACACCGGTCG | 4.8 |
| CCTATTAGTTGACCATAGGGGCAACCGAAGCTCG | 1.3 |
| TCATATAGCTAAACAGGTGAAAGTCCGTAAGTTA | 0.282 |
| ATTTACGGGTCAACGAGGTTATAGCACGCGTATA | 3.79 |
| ACTATTAGTTGAGACGAAGGCAACCGATAGGTTG | -0.559 |
| ATCGAAAGGTCGTGAGGTGAGTGTACAGAAAGGC | 3.06 |
| TCGAGTAGGTTAGGGGCCTTCAGAATGGCGTCGA | -0.137 |
| CAAACTAGGTCACGAAAGATCAAAGTCGAATGAC | 3.2 |
| AGCACGAGGGCAATGAGTTGATAGCACGGGTGGC | 0.927 |
| TATACAGGGTCAAAGGCCAGCGTACGAATGTCGA | 3.48 |

System: RARg:RXRa (NR concentration 270 nM, RXRa partner concentration 90 nM)
Assay: as above
Method in brief: as §1

| Sequence | PBM binding z-score |
| --- | --- |
| CCGAGTAGATTATGGGGCATTCAGGCAACGGTGA | -0.113 |
| CGTCAAAGATCAACTAAGGTAACGTAAAGCACGC | 0.743 |
| ACTATTAGCTGAGACGAGGGCAACCGATAGGTTG | 0.452 |
| ATCTCTAGGTAAGAATCAGTTCAGTGAAGAACGC | 0.529 |
| CTAGAAAGGTCGTGCTCAGGTGAGTATACCAAAC | 4.96 |
| TATTGTAGATCAACAGGAGGTTAAGAAAGATCGA | 1 |
| CCTGCTAGGTCAATGTTCAGCTAAAGCAGCTCGC | 3.48 |
| TCATATAGGTACATGCTAGGTGAAAGTCCGATCT | 0.521 |
| TTTCGGAGGACACGAAAGGTCAGAGCTCGACATC | 4.88 |
| CAGCCTAGGTCAGGGCCAGTCTAGGAGGAACGTT | 2.83 |
| TTACCAAGATGAAGGTCGTTGATCCCTCTGTAGA | 0.203 |
| TTACCAAGGTGAGCAGAGGTCGTTGATCCAACTC | 1.68 |
| TCATATAGGTAAACAGGTTAAAGTCCGTAAGTTA | 1.04 |
| TCGAGTAGGTTAGTCTGGGCATTCAGCCAACATA | -0.389 |
| GCTCGGAGGACAAGGTCAGAGCATTGTCCGTAGA | 3.37 |
| GATACAGGGTCAGCTAGAGGACAGAGTATGGAAA | 6.86 |
| ACTAGCAGGCCAAGTTTCGGTCACTCAAACAAAG | 1.68 |
| AGTACAGGGTCATCGTAGGCCAGAGTACGCACAG | 5.65 |
| ATCTCTCGGTAACCAAGTTCAGTGAATGCCGAAC | 0.706 |
| GATACAGGGTCAGCTAGAGGCCAGAGTGTGGAAA | 6.74 |

| Sequence | PBM binding z-score |
| --- | --- |
| TAGCCTAGGTCAGATCGGGCCAGTAGACGCTATA | 2.74 |
| CGTCCAAGGTTATAGGAGGTCAGTGAAGACAGAT | 3.62 |
| TTACCAAGATGAGCTGAGGTCGTTGATCCAACTC | 0.267 |
| CTCAAAAGGTCGTGCTCAGGTGAGTATACCAAAC | 5.29 |
| TCGAGTAGGTTATCAATGGGGCATTCAGCTTTCT | 0.919 |
| CGAACTAGGTGAGAACAGGACAGTGAAGGATGAT | 0.567 |
| GATAGAGGGTCAGCTAGAGGCCAGAGTATGGAAA | 6.38 |
| CGAACTAGGTCTGAACAGGACAGTGAAGGATGAT | 0.195 |
| TCTTGGAGATCAAGCAGGTTAAGAAAGCCTGAGT | 0.06 |
| CTCGAAAAGTCGTGCTCAGGTGAGTATACCAAAC | 0.157 |
| GCTAGTTGGTCAGTAAAAGGTCAGACACCGGTCG | 4.68 |
| CCTATTAGTTGACCATAGGGGCAACCGAAGCTCG | 0.669 |
| TCATATAGCTAAACAGGTGAAAGTCCGTAAGTTA | 0.0319 |
| ATTTACGGGTCAACGAGGTTATAGCACGCGTATA | 6.1 |
| ACTATTAGTTGAGACGAAGGCAACCGATAGGTTG | -0.255 |
| ATCGAAAGGTCGTGAGGTGAGTGTACAGAAAGGC | 4.52 |
| TCGAGTAGGTTAGGGGCCTTCAGAATGGCGTCGA | -0.483 |
| CAAACTAGGTCACGAAAGATCAAAGTCGAATGAC | 4.8 |
| AGCACGAGGGCAATGAGTTGATAGCACGGGTGGC | 1.16 |
| TATACAGGGTCAAAGGCCAGCGTACGAATGTCGA | 5.75 |
